Assay outcomes: PubChem BioAssay, National Center for Advancing Translational Sciences (NCATS)
TSG101-PTAP inh: TSG101-PTAP interaction inhibition, HIV-1 budding. Fluorescence polarization, FITC-PTAP peptide/Tsg101, 20 min. Potency, µM (doses to about 115 µM), hits mostly inhibitors. 44,000 tested, under 10 active. AID 1347069
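Fluorescence polarization: Tsg101 binding domain (10 uM final) in 10 mM HEPES pH 7.5, 0.15 M NaCl, 0.01% Tween 20, 3 mM EDTA, 0.1 mM TCEP; compounds pinned; FITC-PTAP peptide 50 nM final; 20 min, r.t.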
GALK inh: inhibits human galactokinase; 44,000 tested, under 10 active; P51570; Potency, µM (titrated, usually from 57.5 µM), hits mostly inhibitors; recombinant GALK, Kinase-Glo ATP luminescence, 1 h
Target sequence (P51570 whole entry, looked up): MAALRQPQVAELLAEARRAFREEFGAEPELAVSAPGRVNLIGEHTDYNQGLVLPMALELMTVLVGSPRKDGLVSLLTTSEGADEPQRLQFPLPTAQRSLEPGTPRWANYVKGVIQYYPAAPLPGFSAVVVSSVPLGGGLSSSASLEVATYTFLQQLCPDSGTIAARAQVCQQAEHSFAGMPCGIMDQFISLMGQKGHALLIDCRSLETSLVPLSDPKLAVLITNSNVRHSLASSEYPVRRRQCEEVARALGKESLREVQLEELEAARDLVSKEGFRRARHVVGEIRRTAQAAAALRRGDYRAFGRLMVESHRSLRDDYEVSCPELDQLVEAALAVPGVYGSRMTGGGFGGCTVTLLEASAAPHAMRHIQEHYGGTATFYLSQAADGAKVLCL
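Human GALK (5 nM) was incubated with 35 uM ATP and 100 uM galactose in 20 mM HEPES pH 8.0 with MgCl2, NaCl, DTT and BSA for 1 h at room temperature. Remaining ATP was measured by Kinase-Glo Plus luminescence.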
DRV1 agonist: activates human resolvin D1 receptor GPR32. O75388. CHO-K1 GPR32 beta-arrestin PathHunter luminescence, 90 min; zero percent set by DMSO-only wells. activation, % at 76.9 µM. 48,000 tested, 2.5% active. AID 1346428;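 active means activation of at least 60% and not above a set upper limit, about 1 call in 100 departs from these limits; inconclusive means activation of 40% to 60%, or above that upper limit; inactive means activation under 40%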
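Agonism was scored as beta-arrestin recruitment to ProLink-fused GPR32 in stably transfected CHO-K1 cells, giving a chemiluminescent beta-Gal signal; compounds were incubated 90 min at 37 °C.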
B2AR arrestin ag: beta-arrestin recruitment by human beta2-adrenergic receptor ligands. AID 1347077. P07550. 44,000 tested, under 10 active. HTLA Tango cells, beta-arrestin recruitment, luciferase luminescence, 18 h. Potency, µM (doses to about 46.1 µM), actives largely listed as activators
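Tango cells (recombinant beta2-AR, beta-arrestin, tTA-driven luciferase), 1500/well in DMEM 1% FBS, treated 18 h at 37 °C with compounds up to 46 µM; luciferin mix added, luminescence read after 15 min; %activity curves fitted and curve-classed.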
A number is an active result; i = inactive; ? = inconclusive; nt = no result shown; ! = not confirmed by another sample. An excerpt weighted towards active compounds, which were near 2.5% of everything screened. Unless noted, the call rests on the fitted dose curve; in most records, active means well fitted curve in the direction sought with a large enough effect; inconclusive means small, poorly fitted or top-dose-only effect, or another doubt; inactive means no such curve, though single readings can be large; an effect the other way counts as inactive or inconclusive.

SMILES	TSG101-PTAP inh	GALK inh	DRV1 agonist	B2AR arrestin ag
CCCc1oc2ccc(NS(=O)(=O)c3ccc(OC)cc3)cc2c1C(=O)OCC	i	i	i	i
CC(CCc1ccc2c(c1)OCO2)NN (stereo not given)	nt	nt	i	nt
Cc1ccc(C2CC(=O)Nc3cc4c(cc32)OCCO4)cc1 (stereo not given)	i	i	62	i
COc1ccc(CCNc2oc(COc3ccc(Cl)cc3)nc2C#N)cc1OC	i	i	i	i
CC(=O)Nc1ccc(NC(=O)C2Cc3ccccc3N2C(=O)c2ccccc2)cc1 (stereo not given)	i	i	100	i
Cc1nc2c(-c3ccccc3)c(C)nn2c(C)c1CCC(=O)Nc1ccccc1F	i	i	60	i
COCCN1C(=O)c2[nH]nc(-c3c(C)cc(C)cc3O)c2C1c1cccc(O)c1 (stereo not given)	i	i	85.0	i
CC(=O)Nc1ccc(S(=O)(=O)Nc2cc(C)on2)cc1	nt	nt	i	nt
COc1ccc2nc(NC(=O)c3nc(S(=O)(=O)Cc4ccc(C)cc4)ncc3Cl)sc2c1	i	i	i	i
CN(Cc1ccc(C(C)(C)C)cc1)Cc1cccc2ccccc12	nt	nt	68	nt
Cc1ccccc1-c1nc(CS(=O)(=O)CC(=O)NCC(C)c2ccccc2)c(C)o1 (stereo not given)	i	i	70	i
COc1ccc(NS(=O)(=O)c2ccc3c(c2)NC(=O)CCS3)c(OC)c1	i	i	i	i
CCc1ccc(C2CC(=O)Nc3cc4c(cc32)OCO4)cc1 (stereo not given)	i	i	72	i
COc1ccc(Nc2oc(-c3ccc(COc4ccccc4)o3)nc2C#N)cc1	i	i	?	i
O=C(NCCc1csc(-c2cccnc2)n1)c1cccc(C(F)(F)F)c1	i	i	68	i
CSc1ncc(Cl)c(C(=O)Nc2ccc(S(=O)(=O)N3CCC(C)CC3)cc2)n1	i	i	i	i
CCN(CC)C(=S)SSC(=S)N(CC)CC	nt	nt	92!	nt
COc1ccc(-c2nc(C)c(CCNC(=O)c3c(F)cccc3F)s2)cc1	i	i	80	i
O=C(NCCc1csc(-c2cccnc2)n1)c1ccc(F)c(F)c1	i	i	?	i
COc1ccc(Nc2oc(-c3ccc(COc4ccc(OC)cc4)o3)nc2C#N)cc1	i	i	71	i
CCOc1ccc(CCNC(=O)Cn2c(-c3cccs3)cc3cc(F)ccc32)cc1OCC	i	i	112	i
Cc1nc(-c2ccc(F)cc2)sc1CCNC(=O)Cc1ccc(F)cc1	i	i	?	i
CCN1CCOC(=O)C1CC(=O)Nc1ccc(Br)cc1 (stereo not given)	i	i	74	i
Cc1cccc(C(=O)NCCc2sc(-c3ccccc3)nc2C)c1	i	i	78	i
CC(C)NCCCC1(C(N)=O)c2ccccc2-c2ccccc21	nt	nt	i	nt
SMILES	TSG101-PTAP inh	GALK inh	DRV1 agonist	B2AR arrestin ag
O=C1CC(c2ccc(Cl)cc2)c2cc3c(cc2N1)OCCO3 (stereo not given)	i	i	80	i
CCOC(=O)c1cnc2c(OC)cccc2c1Nc1cccc(O)c1	i	i	i	i
Cc1cccc(Nc2nc(-c3ccccc3)nc3ccccc23)c1	i	i	110	i
COc1ccc(/C=C/C(=O)Nc2sc3c(c2C(N)=O)CCC(C)C3)cc1OC (stereo not given)	i	i	i	i
CC(=O)N1c2ccccc2CC1C(=O)N1CCN(c2ccccc2F)CC1 (stereo not given)	i	i	i	i
Cc1ccc(C(C)OC(=O)C2(C)CCC(C(=O)O)C2(C)C)cc1 (stereo not given)	nt	nt	i	nt
CC(=O)CC/C=C(\C)CC/C=C(\C)CC/C=C(\C)CCC=C(C)C	nt	nt	i	nt
CN(C/C=C/c1ccccc1)Cc1cccc2ccccc12	nt	nt	117	nt
CN(C)CCN(Cc1ccsc1)c1ccccn1	nt	nt	i	nt
CCCCNc1c(C(=O)OCC)c(C)nc2c1cnn2CC	nt	nt	76!	nt
CCOc1ccccc1NC(=O)COC(=O)CC(C)(C)CC1=NS(=O)(=O)c2ccccc2N1	i	i	83.4	i
O=C1CCSc2ccc(S(=O)(=O)Nc3ccc(Cl)c(C(F)(F)F)c3)cc2N1	i	i	71	i
